Data published in PubChem BioAssay.
Active and inactive are the calls of the source.

Legend:
[1] = anti-His antibody binders, primary screen, artefact control for SMM control protein annotation, biochemical, small-molecule microarray, 635 nm fluorescence (AID 1128); conditions: anti-His Alexa647 antibody binding, higher = more signal;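 note: score merges feature fluorescence with signal-to-noise for each printed compound spot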
[2] = test system: Human papillomavirus type 1a E7 protein (residues 1-88); experiment: HPV1a E7 small-molecule binders, primary screen, biochemical, small-molecule microarray, residues 1-88, 635 nm (AID 1129); conditions: small-molecule microarray binding, fluorescence 635 nm; higher = more signal
[3] = biological target: Focal adhesion kinase 1 (Homo sapiens) (UniProt Q05397); experiment: small-molecule microarray binders of FAK, primary screen, biochemical, 635/667 nm fluorescence, BSA, DTT (AID 1130); conditions: PTK2 binding, 635 nm fluorescence, higher = more signal;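 note: composite of spot emission at 667 nm and signal to noise over triplicate slides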
Focal adhesion kinase 1 (Homo sapiens), sequence (Q05397 whole entry, looked up): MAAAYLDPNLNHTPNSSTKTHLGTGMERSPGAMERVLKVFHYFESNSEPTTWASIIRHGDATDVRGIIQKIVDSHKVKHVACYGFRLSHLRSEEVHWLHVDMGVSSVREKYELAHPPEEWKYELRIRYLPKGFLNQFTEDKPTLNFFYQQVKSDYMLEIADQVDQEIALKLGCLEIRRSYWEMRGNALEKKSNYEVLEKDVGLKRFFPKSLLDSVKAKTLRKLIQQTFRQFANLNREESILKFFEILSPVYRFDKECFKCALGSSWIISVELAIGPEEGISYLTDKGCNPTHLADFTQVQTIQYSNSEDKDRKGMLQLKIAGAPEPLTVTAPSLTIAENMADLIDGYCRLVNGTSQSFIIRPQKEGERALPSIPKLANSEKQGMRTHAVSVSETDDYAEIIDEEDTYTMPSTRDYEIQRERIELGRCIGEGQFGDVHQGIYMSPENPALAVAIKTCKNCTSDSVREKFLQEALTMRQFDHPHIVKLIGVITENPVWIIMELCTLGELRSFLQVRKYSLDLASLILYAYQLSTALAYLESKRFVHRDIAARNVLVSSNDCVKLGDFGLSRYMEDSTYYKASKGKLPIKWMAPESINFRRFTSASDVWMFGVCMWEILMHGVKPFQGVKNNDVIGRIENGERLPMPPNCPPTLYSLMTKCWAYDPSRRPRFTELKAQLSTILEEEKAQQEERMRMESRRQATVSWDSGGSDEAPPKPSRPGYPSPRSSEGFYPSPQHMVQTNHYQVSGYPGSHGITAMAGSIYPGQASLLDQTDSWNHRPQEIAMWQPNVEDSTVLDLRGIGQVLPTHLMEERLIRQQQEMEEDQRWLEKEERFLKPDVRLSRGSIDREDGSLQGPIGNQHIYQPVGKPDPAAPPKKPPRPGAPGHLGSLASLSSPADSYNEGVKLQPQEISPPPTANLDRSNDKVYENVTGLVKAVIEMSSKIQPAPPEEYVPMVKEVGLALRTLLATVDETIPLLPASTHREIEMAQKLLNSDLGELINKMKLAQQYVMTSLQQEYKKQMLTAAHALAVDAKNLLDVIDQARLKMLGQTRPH

[4] = test system: Fibrinogen (Alexa647-labelled); experiment: fibrinogen binders on compound microarrays, profiling panel, artefact control for SMM control-protein annotation, biochemical, small-molecule microarray, 635/667 nm fluorescence (AID 1131); conditions: fibrinogen-A647 binding fluorescence, higher = more signal;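 note: z-score merges 667 nm fluorescence with per-spot signal-to-noise over triplicate slides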
[5] = biological target: Follistatin (Homo sapiens) (UniProt P19883); experiment: follistatin binders on small-molecule microarrays, primary screen, biochemical, small-molecule microarray, 635/667 nm fluorescence (AID 1132); conditions: FST binding, 635 nm fluorescence, higher = more signal
Follistatin (Homo sapiens), sequence (P19883 whole entry, looked up): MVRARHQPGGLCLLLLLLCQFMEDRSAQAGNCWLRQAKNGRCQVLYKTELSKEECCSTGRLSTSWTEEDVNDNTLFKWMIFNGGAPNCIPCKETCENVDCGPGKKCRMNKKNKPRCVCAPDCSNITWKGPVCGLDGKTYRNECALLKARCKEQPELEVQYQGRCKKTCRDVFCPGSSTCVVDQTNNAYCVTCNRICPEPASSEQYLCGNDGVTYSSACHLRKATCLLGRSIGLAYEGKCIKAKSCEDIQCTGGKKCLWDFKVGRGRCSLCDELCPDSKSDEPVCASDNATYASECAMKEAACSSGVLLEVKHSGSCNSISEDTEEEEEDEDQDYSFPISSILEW

[6] = biological target: Fibroblast growth factor 2 (Homo sapiens) (UniProt P09038); experiment: FGF2 binders on small-molecule microarrays, primary screen, biochemical, small-molecule microarray, 635/667 nm fluorescence (AID 1133); conditions: small-molecule microarray binding, FGF2, fluorescence 635/667; higher = more signal
Fibroblast growth factor 2 (Homo sapiens), sequence (P09038 whole entry, looked up): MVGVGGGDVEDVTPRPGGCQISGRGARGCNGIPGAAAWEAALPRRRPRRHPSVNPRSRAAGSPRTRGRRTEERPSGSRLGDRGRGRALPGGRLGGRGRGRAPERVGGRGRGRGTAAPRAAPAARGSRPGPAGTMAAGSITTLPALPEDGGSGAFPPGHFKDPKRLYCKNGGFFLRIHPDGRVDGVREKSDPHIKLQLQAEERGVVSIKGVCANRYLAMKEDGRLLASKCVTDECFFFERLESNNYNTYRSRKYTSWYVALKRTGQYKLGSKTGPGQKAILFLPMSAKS

[7] = mitochondrial membrane potential change in A549 cells, profiling panel, cell-based, JC-1 fluorescence, basal, 24 h, 100 nL (AID 1138); conditions: higher = more signal;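 note: A549 lung adenocarcinoma cells under basal conditions with no added stimulus; test concentration not given here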
Lefty1 = Lefty1 binders on small-molecule microarrays, primary screen, biochemical, small-molecule microarray, 635/667 nm fluorescence (AID 1139); conditions: small-molecule microarray binding, fluorescence 635/667; higher = more signal
[8] = test system: wheat germ agglutinin (Triticum aestivum), Alexa647-labelled; experiment: wheat germ agglutinin binders on compound microarrays, profiling panel, artefact control for SMM control-protein annotation, biochemical, small-molecule microarray, 635/667 nm fluorescence (AID 1140); conditions: WGA-A647 binding, 635 nm fluorescence, higher = more signal;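 note: score merges 667 nm feature emission with signal to noise over triplicate slides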
[9] = biological target: Luciferin 4-monooxygenase (Photinus pyralis) (UniProt P08659); experiment: firefly luciferase enzyme inhibitors, primary screen, biochemical, luminescence, purified enzyme, 2006 set (AID 1141); conditions: SteadyGlo luminescence, 30 min, higher = more signal, called active from +8 up or from −8 down;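 note: cell-free assay with purified firefly luciferase at 100 ng per well in PBS; test concentration not given here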
Luciferin 4-monooxygenase (Photinus pyralis), sequence (P08659 whole entry, looked up): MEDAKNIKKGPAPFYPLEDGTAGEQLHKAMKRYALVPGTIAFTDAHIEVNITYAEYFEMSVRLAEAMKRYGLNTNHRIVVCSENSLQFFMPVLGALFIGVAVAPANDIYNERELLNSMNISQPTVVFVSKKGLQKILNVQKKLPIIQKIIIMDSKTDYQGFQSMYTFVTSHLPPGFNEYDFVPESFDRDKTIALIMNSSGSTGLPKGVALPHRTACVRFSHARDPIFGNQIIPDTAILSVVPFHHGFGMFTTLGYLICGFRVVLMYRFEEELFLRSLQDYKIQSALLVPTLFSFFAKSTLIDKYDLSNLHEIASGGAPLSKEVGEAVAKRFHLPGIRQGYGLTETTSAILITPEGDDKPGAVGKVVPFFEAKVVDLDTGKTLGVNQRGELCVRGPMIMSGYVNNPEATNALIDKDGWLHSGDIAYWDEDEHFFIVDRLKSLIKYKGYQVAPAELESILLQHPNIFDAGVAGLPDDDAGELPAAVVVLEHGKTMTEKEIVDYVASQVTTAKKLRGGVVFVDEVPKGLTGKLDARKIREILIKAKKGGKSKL

| SMILES | composite z-score [1] | composite z-score [2] | composite z-score [3] | composite z-score [4] | composite z-score [5] | composite z-score [6] | z-score [7] | composite z-score (Lefty1) | composite z-score [8] | z-score [9] |
| --- | --- | --- | --- | --- | --- | --- | --- | --- | --- | --- |
| CCCN1C(=O)[C@]2(CCC(=O)OC(C)(C)C)N=C(c3ccc(OCCCO)cc3)O[C@@H]2c2ccccc21 | 0.144 | 1.01 | 0.497 | 0.496 | 1.49 | 0.714 | 0.719 | 0.37 | 0.0961 | -1.55 (inactive) |
| CN(C)CCCNC(=O)[C@@]1(Cc2ccccc2I)c2ccccc2C(=O)N(C2CCCCC2)[C@H]1c1ccc(CO)cc1 | 0.743 | 1.2 | 0.732 | 1.01 | 0.872 | 0.156 | -1.42 | 0.27 | 1.2 | 0.371 (inactive) |
| O=C1C2C=CC(C(O)c3ccc([N+](=O)[O-])cc3)N(Nc3ccccc3F)C2C(=O)N1c1ccccc1 (stereo not given) | 1.68 | 1.19 | -0.119 | 0.717 | 0.232 | -0.218 | -0.675 | -0.46 | 1.36 | 0.739 (inactive) |
| COc1cc(C(O)C2C=CC3C(=O)N(c4ccccc4)C(=O)C3N2Nc2ccccc2F)cc(OC)c1OC (stereo not given) | 1.66 | 1.28 | 0.337 | 1.03 | 0.233 | -0.171 | -0.374 | 0.323 | 0.792 | -0.397 (inactive) |
| COC(=O)[C@@]1(Cc2ccc(F)cc2)[C@H]2c3cc(C(=O)N4CCCC4)n(CCc4ccccn4)c3C[C@H]2CN1C(=O)c1ccccc1 | 0.272 | 0.786 | 0.754 | 0.97 | -0.227 | -0.418 | 0.622 | -1.03 | 1.01 | 0.458 (inactive) |
| COC(=O)C1(Cc2ccccc2)C=C2C(=C(C)C(=O)C2C)CN1 (stereo not given) | 1.21 | 0.732 | 0.296 | 0.775 | 0.714 | -0.298 | 1.47 | -0.104 | 0.622 | -0.112 (inactive) |
| CC(C)C[C@@H]1NC(=O)[C@@]23C(=O)N[C@@H](Cc4ccccc4)C2[C@H](C)[C@@]2(C)O[C@H]2C3/C=C/C/C=C\CNC(=O)CNC1=O (stereo not given in full) | 0.256 | 0.088 | -0.0353 | 0.177 | 0.929 | 0.766 | -0.0173 | 0.938 | 0.375 | -0.321 (inactive) |
| Cc1ccc(S[C@]2(C(=O)NCC(F)(F)F)CC(=O)N(Cc3ccccc3C(F)(F)F)[C@@H]2c2ccc(CO)cc2)cc1 | -0.344 | -0.481 | -1.09 | -0.563 | -1.11 | -0.826 | -0.144 | -1.44 | -0.564 | 0.714 (inactive) |
| COc1ccc([Si](C)(C)[C@H]2[C@H](CC(=O)N3Cc4ccccc4C[C@H]3CO)O[C@@]3(C(=O)N(C)c4ccccc43)[C@@H]2C)cc1 | 1.45 | 1.19 | 0.333 | 0.945 | 1.52 | 1.24 | 0.206 | 1.58 | 0.938 | -0.243 (inactive) |
| COCCOC(=O)N1C(=O)[C@@]2(c3cc(C#CCCO)ccc31)[C@H](c1ccc(OCCO)cc1)N1[C@H](c3ccccc3)[C@H](c3ccccc3)OC(=O)[C@H]1[C@@H]2C(=O)N1CCCCCCC1 | 0.939 | 1.2 | 0.644 | 0.726 | 1.46 | 1.68 | -0.901 | 1.33 | 1.32 | -0.247 (inactive) |
| C=C(COC)C(=O)CC[C@H](OC(=O)c1cccnc1)c1ccc(OCCO)cc1 | -0.108 | 0.355 | -0.172 | 0.637 | 1.07 | 0.893 | -0.747 | 1.63 | 0.73 | -2.23 (inactive) |
| CCCC#C[Si](O[C@H](CC)c1cn(Cc2ccccc2)nn1)(C(C)C)C(C)C | 0.738 | 0.209 | 0.0116 | 0.903 | 1.01 | 0.525 | -0.0817 | 0.828 | 0.143 | -0.403 (inactive) |
| CCCCCCc1nc(-c2ccc(-c3ccc(Cl)c(Cl)c3)o2)cc2c1[Si](C(C)C)(C(C)C)OC2 | -0.265 | -0.819 | -0.0104 | -1.85 | -0.577 | -0.985 | -0.413 | -0.468 | 0.105 | -5.02 (inactive) |
| Cc1ccc(C(C)CC(O)C2C=CC3C(=O)N(C)C(=O)C3N2Nc2ccccc2)o1 (stereo not given) | 0.298 | 1.22 | 0.0621 | 0.655 | 0.941 | 0.482 | 0.16 | 0.497 | 1.15 | 0.226 (inactive) |
| O=C(O)[C@H](Cc1ccccc1)n1cc(C2(O)CCCCC2)nn1 | 0.689 | 0.357 | 0.736 | 0.52 | 0.142 | 0.278 | -0.141 | 0.676 | 0.0402 | -0.0102 (inactive) |
| O=C1NC(=O)C2C1C=CC(C(O)c1ccc(B(O)O)cc1)N2Nc1ccc(Cl)cc1Cl (stereo not given) | 0.207 | -0.213 | 0.265 | 0.824 | 0.529 | -0.514 | -0.711 | -0.382 | 0.641 | -0.63 (inactive) |
| CCN(CC)c1ccc(N2CC=CC34O[C@@H]5C=CCCOC(=O)C5[C@H]3C(=O)N(C(C)CO)[C@@H]4C2=O)cc1 (stereo not given in full) | 1.72 | 0.649 | 0.339 | -0.943 | 0.461 | -0.199 | 0.337 | 0.399 | 0.329 | -0.421 (inactive) |
| [N-]=[N+]=Nc1ccccc1C[C@@]1(C(=O)NCC(O)CO)N=C(c2ccc(OCCCO)cc2)O[C@@H]1c1ccccc1 (stereo not given in full) | -0.0048 | 1.2 | 0.206 | 0.54 | -0.327 | 0.0559 | 1 | -0.867 | 0.436 | -2.44 (inactive) |
| [N-]=[N+]=NCc1ccccc1[C@@H]1OC(c2ccc(OCCCO)cc2)=N[C@]1(Cc1ccccc1N=[N+]=[N-])C(=O)O | 3.38 | 1.23 | 0.334 | 1.04 | 1.1 | 0.626 | -0.652 | -0.132 | 1.21 | -5.68 (inactive) |
| CCOC(=O)C1=CC[C@@H](c2ccccc2)N(S(=O)(=O)c2ccc(C)cc2)[C@H]1c1ccccc1I | 1.5 | 1.21 | 0.475 | 0.995 | 0.923 | 0.184 | 1.27 | -0.163 | 1.01 | 1.55 (inactive) |
| CN(C)C(=O)[C@]1(Cc2ccccc2)N=C(c2ccc(OCCCO)cc2)O[C@@H]1c1ccccc1CN=[N+]=[N-] | 0.997 | 1.21 | 0.438 | 1.02 | 1.04 | 0.287 | 0.829 | 0.463 | 0.569 | 0.361 (inactive) |
| COCCOC(=O)N1C(=O)[C@@]2(c3cc(C#CCC(C(=O)OC)C(=O)OC)ccc31)[C@H](c1ccc(O)cc1)N1[C@H](c3ccccc3)[C@H](c3ccccc3)OC(=O)[C@H]1[C@@H]2C(=O)Nc1nc2ccccc2s1 | 1.15 | 1.21 | 2.02 | 0.954 | 1.42 | 1.54 | -2.1 | 1.44 | 0.968 | -0.344 (inactive) |
| COC(=O)[C@@]1(Cc2ccccc2)[C@H]2c3cc(C(=O)N(C)C)n(CCSC(=N)N)c3C[C@H]2CN1C(=O)c1ccccc1 | 0.367 | 0.336 | 0.117 | 0.869 | -0.239 | 0.277 | 0.378 | -0.318 | 0.164 | 1.13 (inactive) |
| COCCOC(=O)N1C(=O)[C@@]2(c3cc(C#CCNC(N)=O)ccc31)[C@H](C(=O)Nc1nc3ccccc3s1)[C@H]1C(=O)O[C@H](c3ccccc3)[C@H](c3ccccc3)N1[C@@H]2c1ccccc1OCCO | -0.218 | 0.423 | 0.553 | 0.749 | 1.48 | 1.61 | -1.79 | 1.39 | 0.489 | -2.69 (inactive) |
| NC(=O)NCC#Cc1ccc2c(c1)[C@]1(C(=O)N2)[C@H](c2ccc(OCCO)cc2)N2[C@H](c3ccccc3)[C@H](c3ccccc3)OC(=O)[C@H]2[C@@H]1C(=O)NC[C@H](O)c1ccccc1 | -0.454 | 0.542 | 0.115 | 0.879 | 1.25 | -0.0515 | -1.08 | 0.395 | 0.259 | 0.409 (inactive) |
| CC(C)(C)N1CC=CC23O[C@@H]4C=CCOC(=O)[C@@H]4[C@H]2C(=O)N(CCO)[C@@H]3C1=O (stereo not given in full) | 1.6 | -0.539 | -0.747 | -2.09 | -0.262 | -1.36 | 0.257 | -0.0106 | -0.155 | -0.387 (inactive) |
| CC(C)=C1C(=O)C(c2ccccc2)=C2CN3C(=O)N(CCc4ccccc4)C(=O)[C@]3(C)[C@H]21 | -0.0854 | 0.871 | 0.701 | 0.679 | 0.21 | -0.648 | 1.77 | -0.455 | 0.673 | 0.0775 (inactive) |
| O=C1C[C@@](C(=O)NC2CC2)(c2ccc([N+](=O)[O-])cc2)[C@@H](c2ccc(CO)cc2)N1C1CCCCC1 | 2.79 | 1.23 | 0.333 | 0.122 | 1.3 | 1.64 | -0.282 | 0.894 | 0.407 | 0.997 (inactive) |
